BAZ2B inh – qHTS Assay for Inhibitors of BAZ2B; Bromodomain adjacent to zinc finger domain protein 2B (Homo sapiens), Q9UIF8; AlphaScreen BAZ2B-H3K14Ac peptide displacement; Potency, µM (doses to about 114 µM), hits mostly inhibitors; 360,000 tested, 4.4% active; AID 504333, 2011; also: nearly all actives have a fitted effect of over 60% in size
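AlphaScreen displacement: compounds (up to 110uM) incubated 30 min at room temperature with a preformed 50 nM BAZ2B/50 nM biotinylated H3K14Ac peptide complex in PBS pH 7.4 with Tween-20. Donor and acceptor beads at 10 ug/mL final added, 20 min light-protected before reading.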
HP1b binding inh – HTS for Inhibitors of HP1-beta Chromodomain Interactions with Methylated Histone Tails; Chromobox protein homolog 1 (Homo sapiens), P83916; AlphaScreen HP1-beta / biotin-H3K9me3 peptide binding; Potency, µM (titrated, usually from 114 µM), hits mostly inhibitors; 390,000 tested, 0.56% active; AID 540317, 2011; also: nearly all actives have a fitted effect of over 70% in size
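AlphaScreen: HP1-beta (50 nM) preformed 30 min with biotin-H3(1-18)K9me3 peptide (50 nM) in PBS pH 7.4, 0.01% Tween-20. Compound added for 30 min at RT, then streptavidin donor/nickel chelate acceptor beads (10 ug/mL) for 30 min.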
CtBP-E1A blk – qHTS Assay for Inhibitors of the CtBP/E1A Interaction | CtBP / adenovirus E1A interaction (AlphaScreen) | AlphaScreen GST-E1A/His-CtBP binding, 1536-well; hits give low values | activity change, % (no concentration beside the values) | 340,000 tested, 0.49% active; in the data active = activity change below about -65%; inconclusive = mostly about -30% to -63%
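Protein mix (5X: 125 nM each GST-E1A, His-CtBP) was incubated with pinned compound 2 h at 37 deg C in dark, in 50 mM Tris pH 8.0 buffer with 300 mM NaCl. Glutathione donor and nickel acceptor beads followed; AlphaScreen signal read after 1 h.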
G9a inh – qHTS Assay for Inhibitors of Histone Lysine Methyltransferase G9a; Potency, µM (series often up to 102 µM), most hits filed as inhibitors; Histone-lysine N-methyltransferase EHMT2 (Homo sapiens), Q96KQ7; G9a H3K9 monomethylation, AlphaScreen, 2 h; 350,000 tested, 8.8% active; AID 504332, 2011; also: nearly all actives have a fitted effect of over 75% in size
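Using a bead-based AlphaScreen, monomethylated H3K9 product from 2 h room-temperature reactions (G9a 20 nM, peptide 500 nM, SAM 20 uM) was detected with 0.5 ug/mL rabbit anti-H3K9me1 antibody.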
JMJD2A Tudor – qHTS Assay for Inhibitors of JMJD2A-Tudor Domain; Lysine-specific demethylase 4A (Homo sapiens), O75164; AlphaScreen JMJD2A-Tudor / H3K4me3 peptide binding; Potency, µM (titrated, usually from 114 µM), actives largely listed as inhibitors; 390,000 tested, 4.4% active; AID 504339, 2011; also: nearly all actives have a fitted effect of over 50% in size
Target sequence (O75164 whole entry, looked up, the tested form may be a part): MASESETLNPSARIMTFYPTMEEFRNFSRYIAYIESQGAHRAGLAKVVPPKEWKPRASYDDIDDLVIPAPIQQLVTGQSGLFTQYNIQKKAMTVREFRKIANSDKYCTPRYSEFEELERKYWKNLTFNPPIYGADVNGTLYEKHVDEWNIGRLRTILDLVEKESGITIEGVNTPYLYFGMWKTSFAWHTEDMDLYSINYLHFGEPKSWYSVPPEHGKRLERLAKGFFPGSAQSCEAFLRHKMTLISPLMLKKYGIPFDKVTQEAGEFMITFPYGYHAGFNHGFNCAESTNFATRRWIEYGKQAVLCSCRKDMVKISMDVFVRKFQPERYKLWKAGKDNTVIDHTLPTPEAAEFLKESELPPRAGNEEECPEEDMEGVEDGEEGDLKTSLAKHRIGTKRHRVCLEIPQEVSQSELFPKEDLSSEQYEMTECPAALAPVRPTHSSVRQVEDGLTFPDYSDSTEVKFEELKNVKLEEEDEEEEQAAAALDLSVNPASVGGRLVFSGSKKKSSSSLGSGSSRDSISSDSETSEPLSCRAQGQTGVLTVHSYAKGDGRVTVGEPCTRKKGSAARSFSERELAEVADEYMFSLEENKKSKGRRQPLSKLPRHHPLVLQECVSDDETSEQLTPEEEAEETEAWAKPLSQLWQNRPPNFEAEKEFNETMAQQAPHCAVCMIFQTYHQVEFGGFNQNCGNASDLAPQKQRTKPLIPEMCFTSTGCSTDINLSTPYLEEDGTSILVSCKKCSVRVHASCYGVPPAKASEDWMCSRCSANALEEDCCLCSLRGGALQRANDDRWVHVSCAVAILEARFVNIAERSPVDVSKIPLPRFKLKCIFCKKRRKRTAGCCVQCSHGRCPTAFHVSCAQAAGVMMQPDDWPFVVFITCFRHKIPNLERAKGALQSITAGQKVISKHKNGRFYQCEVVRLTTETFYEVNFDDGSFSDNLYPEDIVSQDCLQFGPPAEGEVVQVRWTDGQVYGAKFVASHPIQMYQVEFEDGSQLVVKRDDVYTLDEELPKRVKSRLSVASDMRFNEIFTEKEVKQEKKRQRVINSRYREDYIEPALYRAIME
Six1-Eya2 blk – qHTS Assay for Inhibitors of the Six1/Eya2 Interaction | Homeobox protein SIX1 (Homo sapiens) + Protein phosphatase EYA2 (Homo sapiens), … | AlphaScreen GST-Six1/His-Eya2 binding, biochemical; hits give low values | activity change, % (concentration not given with the values) | 360,000 tested, 0.56% active; in the data active = activity change below about -65%; inconclusive = mostly about -30% to -63%
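AlphaScreen luminescence read after one hour at 37 °C in darkness. Pin-transferred compounds met GST-Six1 and His-Eya2 protein (5X stock 250 nM/500 nM) plus glutathione donor and Ni-chelate acceptor beads (5X, 50 ug/mL).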
Numbers stand for hits; 0 = inactive; ? = inconclusive; - = no result shown; [ ] = another dose, or the depositor's remark. The list is not random: actives were taken first. Their share in the collection is about 10%. Unless noted, calls follow the shape of the dose curve; as a rule, active = well fitted inhibition curve with a large enough effect; inconclusive = small, poorly fitted or top-dose-only effect; inactive = no such curve, though single readings can be large or run the other way.

SMILES | BAZ2B inh | HP1b binding inh | CtBP-E1A blk | G9a inh | JMJD2A Tudor | Six1-Eya2 blk
CCC(CC)c1nn2c(=O)cc(COc3ccc(NC(=O)c4cccc(Cl)c4)cc3)nc2s1 | 0 | 0 | - | 0 | 0 | -
COc1cccc(CNC(=O)c2nn(-c3ccc(C)cc3)c(=O)c3c2c2ccccc2n3C)c1 | - | 0 | - | 0 | 0 | -
O=C1NC(=Nc2ccc3ccccc3c2)S/C1=C/c1ccco1 | 20µM | 0 | 0 | 50µM | ? | 0
CC1C2(C)OC(=N)C(C#N)(C(C)O2)C1(C#N)C#N (stereo not given) | 0 | 0 | 0 | 71µM | 0 | 0
Cc1cc2oc(C(=O)N(Cc3ccc(N(C)C)cc3)CC3CCCO3)c(C)c2cc1Cl (stereo not given) | 14µM | 0 | - | 14µM | 22µM | -
COc1ccc(Nc2nnc(SC(C(=O)Nc3ccc(OC)c(Cl)c3)c3ccccc3)s2)cc1 (stereo not given) | 0 | 0 | 0 | 20µM | 0 | ?
COc1ccccc1CNc1ccc(-c2nc(-c3cccc(C)c3)no2)cc1[N+](=O)[O-] | 0 | 0 | - | 0 | 0 | -
CCOc1ccccc1Nc1nnc(SCC(=O)Nc2nc(-c3ccc(OC)cc3)cs2)s1 | 0 | 0 | 0 | 8.9µM | ? | 0
CC(C)CCNC(=O)[C@H](CC(C)C)NC(=O)[C@H]1O[C@@H]1C(=O)O | 0 | - | - | 35.5µM | - | -
O=C(Cn1cnc2ccccc2c1=O)Nc1nc2ccccc2s1 | 0 | 0 | 0 | 44.7µM | 0 | 0
COC(=O)C1=C(C)NC(=O)/C1=C\c1cc(C)n(-c2ccccc2F)c1C | 45µM | 0 | 0 | - | 0 | 0
Cc1[nH]ccc(=O)c1Oc1ncc(C(F)(F)F)cc1Cl | 0 | 0 | 0 | 56.2µM | 0 | 0
Cn1cccc1/C=N/n1c(-c2ccc(Cl)cc2)n[nH]c1=S | 0 | 0 | 0 | ? | 0 | 0
CC(=O)C1=C(C)NC(SCSc2ccccc2)=C(C#N)C1c1cccnc1 (stereo not given) | 0 | 0 | 0 | ? | 0 | 0
CC(C)(C)OC(=O)N1CCC(c2c(C(=O)N3CCN(c4ccccn4)CC3)cnn2-c2ccc(F)cc2F)CC1 | 0 | 0 | - | 0 | 0 | -
Cc1cccn2c(=O)cc(COc3cccc(NC(=O)COc4ccc(F)cc4)c3)nc12 | 0 | 0 | - | 0 | 0 | -
CC1(c2ccccc2Cl)NC(=O)N(CC(=O)Nc2ccc(N3CCCCC3)cc2)C1=O (stereo not given) | 35µM | 0 | 0 | 14µM | ? | 0
O=C(CS(=O)(=O)c1ccccc1)Nc1nnc(Cc2ccccc2)s1 | 0 | 0 | 0 | 32µM | 0 | 0
Cc1ccc(Cl)cc1NC(=O)c1oc2ccc(S(=O)(=O)N3CCC4(CC3)OCCO4)cc2c1C | 0 | 0 | - | 0 | 0 | -
O=C(O)c1cccc(C(=O)O)n1 | 0 | - | - | ? | - | -
C=CCn1c(CSc2ccc(C)cc2)n[nH]c1=S | 0 | 0 | - | 8.91µM | 0 | 0
CCCC/C(O)=C1\C(=O)CCCC1=NCCc1c(C)[nH]c2ccc(OC)cc12 | ? | 0 | 0 | 71µM | ? | 0
Cc1ccc2c(c1)c1c(n2CC(O)CNC2CCCC2)CCCC1 (stereo not given) | 45µM | ? | - | 20µM | 18µM | ?
COc1cccc(C(=O)Nc2ccccc2C(=O)OCc2cc(=O)n3nc(C4CC4)sc3n2)c1 | 0 | 0 | - | 0 | 0 | -
CC(=O)Nc1ccc(NC(=O)C/C(C)=N/NC(=O)C(=O)Nc2ccc(C)c(Cl)c2)cc1 | 0 | 0 | 0 | 56µM | 0 | 0
SMILES | BAZ2B inh | HP1b binding inh | CtBP-E1A blk | G9a inh | JMJD2A Tudor | Six1-Eya2 blk
O=C1CC(N2CCN(c3ccc(Cl)cc3)CC2)C(=O)N1c1ccc(F)cc1 (stereo not given) | 0 | 0 | 0 | 0 | 0 | 0
Cc1ccc(-c2nc3ncccc3o2)cc1NC(=O)c1ccccc1Br | 0 | 0 | - | 0 | 0 | -
COc1ccc(S(=O)(=O)NCCc2cn3ccsc3n2)cc1 | 0 | 0 | - | 0 | 0 | -
CC1CCC(C(C)C)C(OCC(O)CN2CCCC(C)C2)C1 (stereo not given) | 0 | 0 | 0 | 0 | 0 | 0
COc1ccc(-c2nc(CCNC(=O)c3cc(OC)c(OC)c(OC)c3)cs2)cc1 | 0 | 0 | - | 0 | 0 | -
Cc1c(C(=O)O)sc2nc(CSc3nnc(-c4ccc(F)cc4)n3C)[nH]c(=O)c12 | ? | 0 | 0 | 35.5µM | ? | 0
C=CCn1c(SC)nnc1-c1cccc([N+](=O)[O-])c1 | 0 | 0 | 0 | 0 | 0 | 0
CC(=O)c1sc2nc(-c3ccco3)ccc2c1N | 50µM | ? | 0 | - | 79µM | 0
C=C(C)C1COc2cc3oc(=O)ccc3cc2O1 (stereo not given) | - | - | - | 0[2.33 µM] | - | -
Cc1c(NC(=S)NC(=O)c2ccc(-c3ccc(Cl)cc3)o2)cccc1C(=O)O | 0 | 0 | 0 | 45µM | 0 | 0
CN(C)c1ccc(CNC(=O)CN2C(=O)c3cccnc3Oc3ccc(Cl)cc32)cc1 | 0 | 0 | - | ? | 0 | -
CCCn1c(SCCc2ccccc2)nc2c1c(=O)[nH]c(=O)n2C | 0 | 0 | 0 | ? | 0 | 0
COCCNc1nc(-c2ccc(OC)cc2)c(-c2ccc(OC)cc2)s1 | 70.8µM | 0 | - | ? | ? | 0
Cn1c(=O)n(C)c2cc([N+](=O)[O-])c(N3CCN(S(=O)(=O)c4ccc(C(C)(C)C)cc4)CC3)cc21 | 0 | 0 | 0 | ? | 0 | 0
Cc1ccc(-n2c(=O)c3c4c(sc3n(CC(=O)Nc3ccccc3C)c2=O)CCCCC4)cc1C | 0 | 0 | - | 0 | 0 | -
c1ccc(CSc2nnc(-c3cccs3)n2Cc2ccco2)cc1 | 0 | 0 | 0 | ? | 0 | 0
C=CCn1c(OCc2ccccc2)n[nH]c1=S | 0 | ? | 0 | 8.9µM | 3.2µM | 0
COc1ccc(NC(=O)Cc2nnc(SCC(=O)NC3CCCCC3)n2C)cc1 | 0 | 0 | 0 | 0 | 0 | 0
CCc1ccc(NC(=O)CC2C(=O)N(c3ccc(C)cc3)C(=O)N2C2CCCC2)cc1 (stereo not given) | 0 | 0 | - | 0 | 0 | -
Cc1ccc(NC(=O)c2cc(N3C(=O)C=CC3=O)ccc2Cl)cc1C | ? | ? | 0 | 1.6µM | 10µM | 0
CC(=O)N1CC[C@@H]2CC(=O)CC[C@@H]21 | - | - | - | 0 | - | -
Cc1ccc(-c2cccc(NC(=O)C3C(C(=O)O)[C@@H]4C=C[C@H]3C4)c2)o1 (stereo not given in full) | ? | 0 | 0 | 15.8µM | 0 | 0
CCN1/C(=C/c2ccc3cc(C)ccc3[n+]2C)Sc2ccc3sccc3c21 | 45µM | 0 | - | 16µM | 14µM | 0
N=c1c2c(-c3ccccc3)c(-c3ccccc3)n(Cc3ccco3)c2ncn1CCCn1ccnc1 | ? | 0 | 0 | ? | ? | 0
CCOC(=O)C1=C(Cc2ccc(C)cc2)C(=O)c2ccccc2C1=O | 22µM | - | - | 8.9µM | - | -

Source: PubChem
